Source: PubChem BioAssay (EPA / NIEHS)
Results filed as inconclusive are left out. Where a structure was tested more than once in an assay, its records may differ in their call. Activity calls are given as the source filed them. How the source made its calls: active means hit-call score of the fitted dose curve at least 0.9, where 1 is the maximum; inconclusive means response in the unintended direction; inactive means score below 0.9.

Each compound was assayed against Oxysterols receptor LXR-beta (Homo sapiens) (UniProt P55055) (assay: ATG_LXRb_TRANS: Attagene TRANS-FACTORIAL HepG2 Assay for human Liver X Receptor beta (LXRb) (AID 2282981)). Settings: HepG2 Attagene TRANS GAL4-LXRb reporter, mRNA.
Chain of Oxysterols receptor LXR-beta (Homo sapiens) (P55055 whole entry, looked up, the tested form may be a part): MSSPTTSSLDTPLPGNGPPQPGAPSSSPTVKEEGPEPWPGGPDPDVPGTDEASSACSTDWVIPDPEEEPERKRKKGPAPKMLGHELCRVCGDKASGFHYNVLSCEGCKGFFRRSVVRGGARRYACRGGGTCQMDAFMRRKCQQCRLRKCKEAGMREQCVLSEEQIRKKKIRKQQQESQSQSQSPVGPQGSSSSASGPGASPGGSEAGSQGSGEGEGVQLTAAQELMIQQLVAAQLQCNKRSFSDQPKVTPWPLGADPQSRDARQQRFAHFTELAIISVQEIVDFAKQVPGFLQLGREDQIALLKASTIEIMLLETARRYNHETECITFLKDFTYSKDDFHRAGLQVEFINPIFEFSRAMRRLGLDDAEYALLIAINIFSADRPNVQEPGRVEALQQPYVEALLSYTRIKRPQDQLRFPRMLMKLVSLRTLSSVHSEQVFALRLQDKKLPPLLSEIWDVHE
Description: ATG_TRANS is a cell-based, multiplexed-readout assay that uses HepG2, a human liver cell line, with measurements taken at 24 hours after chemical dosing in a 24-well plate.ATG_LXRb_TRANS is one of 30 assay component(s) measured or calculated from the ATG_TRANS assay. It is designed to make measurements of mRNA induction, a form of inducible reporter, as detected with fluorescence intensity signals by Reverse transcription polymerase chain reaction (RT-PCR) and Capillary electrophoresis technology.Data from the assay component ATG_LXRb_TRANS was analyzed into 1 assay endpoint. This assay endpoint, ATG_LXRb_TRANS, was analyzed in the positive analysis fitting direction relative to DMSO as the negative control and baseline of activity. Using a type of inducible reporter, measures of mRNA for gain-of-signal activity can be used to understand the reporter gene at the transcription factor-level as they relate to the gene NR1H2. Furthermore, this assay endpoint can be referred to as a primary readout, because this assay has produced multiple assay endpoints where this one serves a reporter gene function. To generalize the intended target to other relatable targets, this assay endpoint is annotated to the nuclear receptor intended target family, where the subfamily is non-steroidal.
Human liver HepG2 cells are transiently transfected with multiple reporter transcription units (MRTUs) in 6-well plates using FuGene 6 reagent (Roche; 3 ml FuGene/1 mg DNA). The MRTU constructs are regulated by a cis-regulating element (promoter). […] A major difference between the CIS and TRANS system is that in CIS activities of endogenous TFs are measured, whereas the TRANS assay evaluates changes in activities of exogenous, chimeric NR-Gal4 proteins. […] At the end of 24 hour incubation, total RNA was isolated using TriZol reagent (Invitrogen). The isolated RNA is then reverse-transcribed using oligo(dT) primer and Mo-MLV reverse transcriptase (Invitrogen) with DNAse I (Ambion) treatment for 30 min. The one-tenth of the produced cDNA was amplified by PCR using Taq DNA polymerase (Invitrogen) and two reporter sequence-specific primers. The PCR products were fluorescently labeled by primer extension with 6-arboxyfluorescein (6-FAM) 5'-labeled reporter sequence-specific primer (2 min at 95 C, 20 s at 68 C and 10 min at 72 C) and these products were digested with 5U of HpaI (New England Biolabs) for 2h at 37 C. The fragments were purified using Qiaquick PCR columns (Qiagen), analyzed on an ABI 3130xL genetic analyzer (Applied Biosystems) with peak positions identified by using a set of X-rhodamine (ROX)-labeled MapMarker1000 molecular weight standards (BioVentures). The raw capillary electrophoresis data was processed using Attagraph software (Attagene).
For CC=O, the outcome was “inactive”.
CC(C)CCOCCC(C)C was tested, and the outcome was “inactive”.
C[C@]12CC[C@@H]3c4ccc(O)cc4CC[C@H]3[C@@H]1CC[C@@H]2OC(=O)CCC1CCCC1 was tested, and the outcome was “inactive”.
For CC(=O)CC(C)C, the outcome was “inactive”.
CC(C)(C)C1CCCCC1O (stereo not given) was tested, and the outcome was “inactive”.
In the case of COC1=CC(=O)C[C@@H](C)[C@]12Oc1c(Cl)c(OC)cc(OC)c1C2=O, the outcome was “inactive”.
For C[N+](C)(CCCNS(=O)(=O)CCC(F)(F)C(F)(F)C(F)(F)C(F)(F)C(F)(F)C(F)(F)F)CC(=O)[O-], the outcome was “inactive”.
For FC(F)(F)N1C(F)(F)C(F)(F)OC(F)(F)C1(F)F, the outcome was “inactive”.
With Cc1ccc2ccc3ccc(C)cc3c2c1 the outcome was “inactive”.
For OCC(CO)(CBr)CBr, the outcome was “inactive”.
In the case of C=CC(F)(F)C(F)(F)C(F)(F)C(F)(F)F, the outcome was “inactive”.
For COc1cc([N+](=O)[O-])ccc1N, the outcome was “inactive”.
With O=C(O)C(F)(F)OC(F)(F)C(F)(F)OC(F)(F)C(F)(F)OC(F)(F)C(F)(F)C(F)(F)C(F)(F)F the outcome was “inactive”.
With CCCCCCc1ccc(N)cc1 the outcome was “inactive”.
For CCCCCCCCCCCCCC[n+]1ccccc1, the AC50 was 53.6 µM (active).
With O=c1cc(-c2ccccc2)oc2ccc3ccccc3c12 the outcome was “inactive”.
With C=CC(=C)CC/C=C(\C)CCC=C(C)C the outcome was “inactive”.
For NC(=NCCCCCCN=C(N)/N=C(\N)Nc1ccc(Cl)cc1)/N=C(\N)Nc1ccc(Cl)cc1, the AC50 was 24.1 µM (active) and the outcome was “inactive”.
For COc1cc(OC)nc(NC(=O)NS(=O)(=O)Nc2ccccc2C(=O)N(C)C)n1, the outcome was “inactive”.
O=C(O)C(=O)O was tested, and the outcome was “inactive”.
For Nc1cc(Cl)c(-c2cc(Cl)c(N)cc2Cl)cc1Cl, the outcome was “inactive”.
O=CC(F)(F)C(F)(F)C(F)(F)F was tested, and the outcome was “inactive”.
For Cc1cc(C(C)(C)C)c(O)c(C(C)(C)C)c1, the outcome was “inactive”.
In the case of CCCCN(C)C, the outcome was “inactive”.
COCC1CCC(CO)CC1 (stereo not given) was tested, and the outcome was “inactive”.
In the case of CC(C)(C)c1ccc(O)c(O)c1, the outcome was “inactive”.
In the case of O=C(Nc1ccc(Cl)c(Cl)c1)c1cc(Cl)cc(Cl)c1O, the outcome was “inactive”.
In the case of NNc1nc(-c2ccc([N+](=O)[O-])cc2)cs1, the outcome was “inactive”.
With CN(Cc1cnc2nc(N)nc(N)c2n1)c1ccc(C(=O)N[C@@H](CCC(=O)O)C(=O)O)cc1 the outcome was “inactive”.
For O=C1c2ccccc2C(=O)c2c(O)c(O)cc(O)c21, the outcome was “inactive”.
CCCCCCCCCCCC was tested, and the outcome was “inactive”.
In the case of CCCCCCCCC(C)=O, the outcome was “inactive”.
In the case of NNC(=O)CCCCC(=O)NN, the outcome was “inactive”.
For C=CC(=O)OCCN(CC)CC, the outcome was “inactive”.
In the case of CC1=CC(=O)c2ccccc2C1=O, the outcome was “inactive”.
For OCCN1CN(CCO)CN(CCO)C1, the outcome was “inactive”.
CCCC=O was tested, and the outcome was “inactive”.
